Our source for the PBM binding z-score values is the supplement of paper PMC6555819.

This assay deals with VDR:RXRa (NR concentration 270 nM, RXRa partner concentration 90 nM). The assay is described as follows: PBM binding z-score (relative to random genomic background probes); higher = stronger binding; sequences stand for … in GC…GCGATTGACAGCGTAGAATGAAGG
On the procedure: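 Protein-binding microarray (Agilent 4x180K custom design, double-stranded 60-nt probes: 5' GC cap, 34-nt variable region, 24-nt constant primer region; full probe sequence given). Purified or IVT nuclear receptor:RXRα heterodimers (3:1 NR:RXRα, mostly 270:90 nM) or homodimers were incubated for 1 h in PBS with 2% milk and no ligand, then detected with Alexa488 antibodies. Fluorescence from o1-orientation probes (~5 replicates averaged) was converted to z-scores against 500 random hg19 background probes. Variable regions are seed direct-repeat (DR0–DR5) sites, all their single-nucleotide variants and half-site ablations.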
On to CAAACTAGGTCATCCAGGACAGTGAATACATTGA, for which the PBM binding z-score worked out at 4.58. Next, CACGAAAGGTCGTGCTCAGGTGAGTATACCAAAC: 3.51. Consider CCGAGTAGGTTATGGGGCATTAAGGCAACGGTGA, for which the PBM binding z-score was found to be 0.259. As for ACAGACATGTGAGTGAAGGTAACTCAGCTGGACG, the PBM binding z-score is -0.252.

Consider ACTAGTTGGTCAGCTTAGGTCACACACAATTCGG, for which the PBM binding z-score came out at 1.82. Next, TCTTGTAGAGCAATAGAGGTTAAGAAAGTGCGCT: 1.18; GCTTACGGGTTAAAGGTTATAGCATGAATAGAAT: 3.18. Next, CAAACTAGTTCAAGGTCAAAGTCGGTTTGTGCCA: 4.92. In turn, CAAACAAGGTCAAGGTCAAAGTCGGTTTGTGCCA returned a PBM binding z-score of 6.23. Next, CGTCCAAGGTAAGCAGGTCAGTGAAAGCGACGTG: 0.00518; TCATATAGGTAAATGCTAGGTGAATGTCCGATCT: 0.74. Regarding CCTACTTGGCCAAGGTCATTGATCAGTCAAAGCA, the PBM binding z-score came out at 3.78.

TCTGCTAGGTCAACGATGGGCAGCTAATCTGCTA returned a PBM binding z-score of 0.993. Next, CCTAGTTGGTCAGAAGGTCACACACCGGATATGA: 3.5. Next, AGAATGAGGTTATTAAGATCAGGTAATTGCGGTC: 2.82; AGAATGAGCTTATACGTAGATCAGGGAAGAAAGT: -0.451; CAAACTAGGTCACCGGAAGGTCAAATTCCGCATG: 5.9. Next, CCAGACAGGTGAAAGGTAACTCGGTCTGGTACGC: 0.865; CGTCCAAGGTCGGCAGGTCAGTGAAAGCGACGTG: 1.28; ACTGGCAGGCCAAGTTTGGGTCACTCAAACAAAG: 0.456.

In turn, CGTCATAGTTCAAGGTAACGTAACAGAAAGCAGC returned a PBM binding z-score of 1.3. Next, TGGAGTAGGTTAGGGGCATTCAGAATGGCGTCGA: 1.05; ATATGTAGGTTAAGGGTCATTCTGGTTGGTTCGC: 4.92. Sequence TCGAATAGGTTAGTCGGGGCATTCAGCCAACATA showed a PBM binding z-score of 3.04. Next, CCTACTGGGCCAAAAAGGTCATTGAAGCCGATAA: 4.54; TCTGCTAGGTCAGTTGGTCACCTAACGAGCTGCC: 0.235; TCAGCTAGGTCAGTTGGTCAGCTAACGAGCTGCC: 0.211. Next, TTACCAAGGTGAAGGTCGTTGTTCCCTCTGTAGA: 1.26; CGAACTAGGTCACTGACAGGACAGTGAATAGTAA: 1.77.

Sequence GTACCAAGGTGAATAGGTCGTTAATGAGTAGGCG showed a PBM binding z-score of 0.93.

TCTATTAGTTGATTACGGCAACCGAAACAGCGGA came in with a PBM binding z-score of 0.738.

As to CGAGCGAGGGCATGAGTTGATAGCAAATGCCGAT, the PBM binding z-score was found to be 1.3.

With TCTTTTAGATCAACAGGAGGTTAAGAAAGATCGA, the PBM binding z-score is 0.982. Regarding ACAGACAGGTGAGTGAAGTTAACTCAGCTGGACG, the PBM binding z-score is -0.576.

Regarding GGAACGAGGGGAAGTTGATAGCAGAGTTTGATGG, the PBM binding z-score is -0.234. Next, ATCGACAGGTCGAAGGTGAGTATACCCACCCGAA: 0.627; CCGACTGGGGGAAGGTTACCATAACGCACAGCCA: 0.558; CTCGAAAGGTCTGTTGAGGTGAGTATACGGATAA: 0.221. Next, CTCTAAAGGTCGTGCTCAGGTGAGTATACCAAAC: 3.27.

Consider ATCGAAAGCTCGTGAGGTGAGTATACAGAAAGGC, for which the PBM binding z-score is -0.256.
